Test systems include HCT-15 colon; HT29 colon; SNB-75 CNS; SNB-19 CNS; U251 CNS; PC-3 prostate; SK-MEL-5 melanoma; UACC-62 melanoma; LOX IMVI melanoma; SK-MEL-28 melanoma.
What all share (test): NCI-60 one-dose screen, 48 h (100 = growth as untreated, 0 = no growth, -100 = all killed)
Settings in all cases: 10 µM unless noted

This is part of a sample that, as a whole, favours compounds with a hit. Of some 83,000 tested, about 20% had one in any assay.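 Assay: single dose, 48 h. Readout: percent growth (0 = no net growth; negative = cell death). Active: <10.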 A number with no mark means an inactive call. Active and inactive are the calls of the source.

As for `CN1C(=O)N(C)C2C1NN=c1s/c(=C\c3ccc(C(F)(F)F)cc3)c(=O)n12` (stereo not given), the growth in the assay on HCT-15 colon was 24.2%; in the assay on HT29 colon, 9.64% (active); with SNB-75 CNS it was 7.43% (active); in the assay with SNB-19 CNS it was 30%; in the assay on U251 CNS, 21.6%; with PC-3 prostate, 18.8%. In addition, the growth was 4.36% (active) in the assay with SK-MEL-5 melanoma, 26.7% in the assay on UACC-62 melanoma, 36.6% with LOX IMVI melanoma and 60.4% in the assay with SK-MEL-28 melanoma.
On to `O=[N+]([O-])c1ccc(N/N=C\c2ccc(O)cc2O)nc1`, for which the growth with HCT-15 colon is 29.8%; with HT29 colon, 90.2%; in the assay on SNB-75 CNS it was 53.6%; in the assay with SNB-19 CNS, 58.6%; with U251 CNS, 28.4%; in the assay with PC-3 prostate, 49.5%. The growth with SK-MEL-5 melanoma was 13.7%; in the assay on UACC-62 melanoma, 43.9%; in the assay with LOX IMVI melanoma, 24.7%; in the assay with SK-MEL-28 melanoma, 64.1%.
As for `CC(C)(C)[Si](C)(C)OC1[C@@H](CNC(N)=O)O[C@@H](n2cnc3c(NC(=O)Nc4ccccc4)ncnc32)[C@H]1O[Si](C)(C)C(C)(C)C` (stereo not given in full), the growth in the assay with HCT-15 colon was 48.3%; with HT29 colon, -7.1% (active); in the assay on SNB-75 CNS it was 73.9%; in the assay on SNB-19 CNS it was 88.4%; with U251 CNS it was 62.2%; in the assay with PC-3 prostate, 17%. In addition, the growth in the assay on SK-MEL-5 melanoma was 76.9%; in the assay on UACC-62 melanoma, 83.3%; with LOX IMVI melanoma, 32.3%; in the assay with SK-MEL-28 melanoma, 92.7%.
For `COc1ccccc1CNCCCN1C(=O)c2ccc3c4c(ccc(c24)C1=O)C(=O)N(CCCNCCCN)C3=O`, the growth was 8.83% (active) in the assay on HCT-15 colon; -31.5% (active) with HT29 colon; 46% in the assay with SNB-75 CNS; 11.9% in the assay on SNB-19 CNS; -72.5% (active) in the assay on U251 CNS; 18.7% in the assay on PC-3 prostate. The growth in the assay with SK-MEL-5 melanoma is -97.8% (active); in the assay on UACC-62 melanoma, -50% (active); in the assay on LOX IMVI melanoma, -7.09% (active); in the assay on SK-MEL-28 melanoma, 22.7%.
Consider `CCOC(=O)Cc1cc(Br)c(OCc2ccccc2)c(Br)c1`, for which the growth in the assay on HCT-15 colon is 88.7%; with HT29 colon it was 99%; in the assay with SNB-75 CNS it was 87.3%; in the assay on SNB-19 CNS it was 97.9%; in the assay with U251 CNS, 90.2%; in the assay with PC-3 prostate, 84.1%. For the same compound, the growth is 104% with SK-MEL-5 melanoma, 70.8% in the assay on UACC-62 melanoma, 87.6% in the assay on LOX IMVI melanoma and 106% in the assay with SK-MEL-28 melanoma.
Take `O=c1c2cc(Br)cc(Br)c2nc(-c2ccc(Cl)cc2)n1/N=C\c1ccccc1F`: the growth in the assay with HCT-15 colon was 88.3%; in the assay on HT29 colon it was 77.3%; with SNB-75 CNS, 13.7%; in the assay on SNB-19 CNS it was 68.8%; in the assay on U251 CNS, 55.1%; in the assay with PC-3 prostate, -87.1% (active). The growth with SK-MEL-5 melanoma was 89.4%; with UACC-62 melanoma, 70.7%; with LOX IMVI melanoma it was 70.3%; in the assay with SK-MEL-28 melanoma, 98.4%.
For the compound `CCCCc1nc(Cl)c(C2CC(c3ccc(S(N)(=O)=O)cc3)=NN2c2cc(Cl)cc(Cl)c2)[nH]1` (stereo not given), the growth in the assay with HCT-15 colon is 45.7%; with HT29 colon, 23.3%; in the assay with SNB-75 CNS, 62.2%; with SNB-19 CNS it was 36.4%; in the assay on U251 CNS it was 23.5%; in the assay with PC-3 prostate, 36.4%. Besides, the growth in the assay with SK-MEL-5 melanoma is 57.9%; in the assay on UACC-62 melanoma it was 38.8%; in the assay with LOX IMVI melanoma, -6.25% (active); with SK-MEL-28 melanoma it was 55.2%.
As for `c1cn2cc(-c3ccc4ncn(C5CCCCC5)c4c3)nc(-c3ccc4c(c3)ncn4C3CCCCC3)c2n1`, the growth in the assay on HCT-15 colon was -11.5% (active); in the assay with HT29 colon it was -26.2% (active); in the assay with SNB-75 CNS it was -89.6% (active); with SNB-19 CNS, 6.63% (active); with U251 CNS, -83.3% (active); in the assay on PC-3 prostate it was -64.1% (active). In addition, the growth in the assay with SK-MEL-5 melanoma was -89.4% (active); in the assay on UACC-62 melanoma, -47.7% (active); in the assay on LOX IMVI melanoma, -87.4% (active); in the assay with SK-MEL-28 melanoma it was -19.8% (active).
Take `COc1cc(C2CC(c3cccc(Nc4ccnc5cc(Cl)ccc45)c3)=NN2C=O)cc(OC)c1OC` (stereo not given): the growth was 27.6% in the assay on HCT-15 colon; -54.3% (active) with HT29 colon; -26.9% (active) with SNB-75 CNS; 36.9% in the assay with SNB-19 CNS; 21.5% in the assay on U251 CNS; 16.7% in the assay on PC-3 prostate. In addition, the growth with SK-MEL-5 melanoma is 4.37% (active); in the assay on UACC-62 melanoma it was -35% (active); with LOX IMVI melanoma it was 19.9%; with SK-MEL-28 melanoma, 7.27% (active).
Consider `Cc1ccc(OC2=C(C#N)C(=N)N3C(=NN2)Sc2c(C)ccc(C)c23)cc1`, for which the growth is 104% with HCT-15 colon; 116% in the assay on HT29 colon; 96.5% with SNB-75 CNS; 118% in the assay with SNB-19 CNS; 103% with U251 CNS; 82.4% with PC-3 prostate. Moreover, the growth with SK-MEL-5 melanoma is 96.3%; in the assay on UACC-62 melanoma, 98.7%; in the assay on LOX IMVI melanoma, 96.7%; in the assay with SK-MEL-28 melanoma, 106%.
Turning to `CN1C2CCC1/C(=C\c1ccc(F)cc1)C(=O)/C2=C/c1ccc(F)cc1`, the growth in the assay with HCT-15 colon is 38.7%; in the assay on HT29 colon it was 15.5%; in the assay with SNB-75 CNS, 59.6%; in the assay with SNB-19 CNS it was 55.7%; with U251 CNS, 16.2%; in the assay with PC-3 prostate it was 34.5%. The growth with SK-MEL-5 melanoma was 40.1%; with UACC-62 melanoma, 26.4%; in the assay on LOX IMVI melanoma it was 28.2%; in the assay on SK-MEL-28 melanoma it was 73%.
In the case of `Cc1c(C(N)=O)sc2ncn(CC(=O)NN=C3CCCCC3)c(=O)c12`, the growth was 109% in the assay on HCT-15 colon; 90.5% in the assay on HT29 colon; 102% in the assay on SNB-75 CNS; 104% with SNB-19 CNS; 99.5% with U251 CNS; 122% in the assay with PC-3 prostate. Besides, the growth was 106% in the assay with SK-MEL-5 melanoma, 99.9% in the assay on UACC-62 melanoma, 103% in the assay with LOX IMVI melanoma and 118% in the assay with SK-MEL-28 melanoma.
Regarding `CN1C(=O)NC(Cc2c[nH]c3c(Cl)cccc23)C1=O` (stereo not given), the growth in the assay on HCT-15 colon was 99.5%; in the assay on HT29 colon, 110%; with SNB-75 CNS, 103%; in the assay on SNB-19 CNS, 106%; in the assay on U251 CNS, 92.8%; with PC-3 prostate it was 82.9%. Besides, the growth was 98.5% with SK-MEL-5 melanoma, 96.1% in the assay with UACC-62 melanoma, 99.7% in the assay with LOX IMVI melanoma and 115% with SK-MEL-28 melanoma.

Source of the values: PubChem BioAssay (NCI).
